Measurements: publication PMC4336329 (PLoS ONE, 2015)
Screen size: about 310,000 compounds; about 14,000 (4.5%) showed an effect of 50% or more. Effects have a minus sign here. Shown is part of a subset that was picked to be rich in strong results.

Target: human ether-à-go-go-related gene (hERG) potassium channel (human, UniProt Q12809)
Assay: primary screen, population patch clamp on CHO cells stably expressing hERG; higher = less effect of the substance
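Note: peak tail current of the secondary pulse compared with the same well before compound.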

human ether-à-go-go-related gene (hERG) potassium channel, sequence (Q12809 whole entry, looked up): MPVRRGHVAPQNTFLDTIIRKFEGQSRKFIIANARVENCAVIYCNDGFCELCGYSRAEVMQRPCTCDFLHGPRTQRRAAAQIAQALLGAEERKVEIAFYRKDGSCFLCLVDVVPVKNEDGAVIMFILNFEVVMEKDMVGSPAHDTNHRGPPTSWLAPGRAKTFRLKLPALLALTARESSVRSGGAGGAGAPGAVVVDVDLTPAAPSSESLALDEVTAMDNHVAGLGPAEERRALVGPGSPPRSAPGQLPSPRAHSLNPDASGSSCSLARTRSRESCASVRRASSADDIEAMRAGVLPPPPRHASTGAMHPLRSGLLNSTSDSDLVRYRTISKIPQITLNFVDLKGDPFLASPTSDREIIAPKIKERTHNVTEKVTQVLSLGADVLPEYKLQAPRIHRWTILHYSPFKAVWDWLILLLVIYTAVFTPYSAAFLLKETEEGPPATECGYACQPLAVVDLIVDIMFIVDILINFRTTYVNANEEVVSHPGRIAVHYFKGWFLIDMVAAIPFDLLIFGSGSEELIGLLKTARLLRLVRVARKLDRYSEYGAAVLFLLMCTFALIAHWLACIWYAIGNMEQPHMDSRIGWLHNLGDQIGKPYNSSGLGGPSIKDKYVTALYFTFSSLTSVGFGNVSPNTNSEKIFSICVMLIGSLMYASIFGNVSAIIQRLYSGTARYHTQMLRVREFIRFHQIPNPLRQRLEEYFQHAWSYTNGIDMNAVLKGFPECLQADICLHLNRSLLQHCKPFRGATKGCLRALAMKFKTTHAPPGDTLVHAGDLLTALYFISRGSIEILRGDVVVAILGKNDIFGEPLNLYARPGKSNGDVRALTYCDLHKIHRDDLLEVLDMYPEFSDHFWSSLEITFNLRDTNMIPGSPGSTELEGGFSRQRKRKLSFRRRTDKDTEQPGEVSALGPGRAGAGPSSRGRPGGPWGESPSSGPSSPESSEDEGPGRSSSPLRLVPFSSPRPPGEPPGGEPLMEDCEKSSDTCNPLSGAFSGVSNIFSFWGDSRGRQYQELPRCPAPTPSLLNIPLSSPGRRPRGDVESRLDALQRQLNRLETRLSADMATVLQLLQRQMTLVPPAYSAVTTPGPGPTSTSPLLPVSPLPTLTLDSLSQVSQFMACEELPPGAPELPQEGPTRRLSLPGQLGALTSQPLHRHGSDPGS

| Compound | hERG current change (%, negative = inhibition) at 10uM |
| --- | --- |
| CCCNC(=O)c1nn2cc(Br)cnc2c1Cl | -73.2% |
| CO/N=C/c1ccc(N2CCCC2)c([N+](=O)[O-])c1 | -1.34% |
| CN(C)c1cccc(NC2=CC(=[N+]3CCOCC3)CC(C)(C)C2)c1.[I-] | -65.6% |
| O=C(N/N=C\c1cn[nH]c1-c1ccccc1)c1cccnc1 | -1.27% |
| OCCC1CN(Cc2cccn2-c2ccccn2)CCN1C1CCCCC1 (stereo not drawn) | -57.1% |
| CCOc1ccccc1NC(=O)CSc1nnc(-c2ccccc2Cl)n1Cc1ccco1 | -32% |
| OCCC1CN(Cc2cccc(C(F)(F)F)c2)CCN1Cc1ccccc1 (stereo not drawn) | -46.2% |
| CCOc1ccc(NC(=O)CN(C)C(=O)C2CCN(c3ncnc4sc(C)c(C)c34)CC2)cc1OCC | -58.2% |
| COc1ccc(C2=NC(=O)NC2c2ccc(OC)cc2)cc1 (stereo not drawn) | -29.4% |
| CC(=O)c1ccc(NC(=O)CCCC(=O)c2ccccc2)cc1 | 12.6% |
| CCCCN(C)CCC(=O)Nc1ccc2c(c1)CCC2.Cl | -7.46% |
| CCCCOC(=O)n1c(SCC(=O)N(CC)CC)nc2ccccc21 | -34.7% |
| O=C(CSCc1ccc([N+](=O)[O-])cc1)N/N=C/c1cccnc1 | -60.2% |
| CC(C)Cc1nnc(NC(=O)CCC(=O)N2CCN(c3ccc(F)cc3)CC2)s1 | 1.08% |
| CC(C)N1CCC(N2CCN(Cc3cccnc3)CC2CCO)CC1 (stereo not drawn) | 20.3% |
| COC(=O)c1ccc2c(=O)n(CCN3CCOCC3)c(SCC(=O)Nc3ccc(C)cc3)nc2c1 | -69.5% |
| COc1ccc(C)cc1NC(=O)CSc1nnc(-c2ccco2)n1Cc1ccco1 | -12.8% |
| Cc1nc(S(=O)(=O)Cc2ccccc2Cl)nc2c1CCC2 | 24.1% |
| COc1ccccc1N1CCN(C(=O)c2ccc(Cl)c(S(=O)(=O)NCc3ccco3)c2)CC1 | -14.2% |
| CCOC(=O)N[C@H](Cc1c[nH]c2ccccc12)C(=O)NC1CC1 | 3.42% |

| Compound | hERG current change (%, negative = inhibition) at 10uM |
| --- | --- |
| CCn1c(=O)cc(SCC(=O)NCCN2CCN(Cc3ccccc3)CC2)c2ccccc21 | -49.4% |
| N#CCc1c(C#N)c(N)nc(N2CCN(C=O)CC2)c1C#N | -10.8% |
| CN(C)c1cccc(C(=O)N2CCCC(C(=O)c3cc(F)ccc3F)C2)c1 (stereo not drawn) | 0.21% |
| Br.CCCCCCCCCCn1ccc(=N)cc1 | -72.9% |
| Cc1ccc(NC(=O)c2ccc3c(c2)OCO3)cc1Cl | -2.98% |
| Nc1nnnn1/N=C/c1ccccc1OCc1ccccc1 | 19% |
| COc1ccccc1CN1CCCC(N2CCN(c3ccc(F)cc3)CC2)C1 (stereo not drawn) | -56.2% |
| CCn1c(=O)cc(SCC(=O)N2CCN(c3ccccc3OC)CC2)c2ccccc21 | -52% |
| Cc1cccc(NC(=O)N2CCCC2)c1 | 12.4% |
| Cc1cccc(C(=O)NCC(=O)OCC(=O)N(C)CC(=O)Nc2ccccc2Cl)c1 | -40.5% |
| Cc1cc(C)cc(Oc2ccc(-c3nnc(-c4ccccc4)o3)cc2[N+](=O)[O-])c1 | 7.94% |
| CC(C)Cn1c(N)c(C(=O)CSc2nc3ccccc3c(=O)n2CCCN2CCOCC2)c(=O)n(C)c1=O | -22.2% |
| Cc1ccc(OCCn2c(=O)n(C)c3ccccc32)cc1 | -1.88% |
| O=C(CN1C(=O)CSc2ccccc21)NC1CCCC1 | 0.766% |
| O=C(CCCN1C(=O)/C(=C/c2cccs2)SC1=S)NNC(=O)c1ccccc1O | 4.76% |
| CCN(c1ccccc1)S(=O)(=O)c1ccc(Cl)c(NC(=O)CN(C)C2CCN(C)CC2)c1 | -38.8% |
| OCc1ccccc1N=c1ssnc1Cl | 15.9% |
| O=C(Nc1cccc(-c2cccc(F)c2)c1)C1CCN(Cc2ccc(CO)o2)CC1 | -70.3% |
| Cn1c(=O)[nH]c(=O)c2c1nc(N1CCOCC1)n2CCc1ccccc1 | -0.713% |
| COc1cc(OC)c(OC)cc1CN1CCN(C(=O)Cc2ccccc2)CC1.O=C(O)C(=O)O | 5.5% |

| Compound | hERG current change (%, negative = inhibition) at 10uM |
| --- | --- |
| C/C(=N\NC(=O)c1ccccn1)c1ccc(Cl)cc1 | 5.74% |
| CCc1ccc(NC2=CC(=O)CC(c3ccco3)C2)cc1 (stereo not drawn) | 5.49% |
| CN(Cc1ccccc1)S(=O)(=O)c1ccc(Cl)c(C(=O)NCc2cccnc2)c1 | -32.8% |
| Cc1noc(C)c1NC(=O)N1CCN(Cc2ccccc2)CC1 | 8.04% |
| COc1ccc(-n2c(SCC(=O)O)nc3sc4c(c3c2=O)CCC4)cc1 | 18.9% |
| COCCn1c(SCC(=O)NCc2ccc3c(c2)OCO3)nc2ccccc2c1=O | -42.4% |
| Cc1c(O)ccc2c(CN3CCN(Cc4ccccc4)CC3)cc(=O)oc12 | -61.9% |
| Cc1ccc(S(=O)(=O)N(C)C)cc1NC(=S)N(CCC#N)Cc1cccnc1 | -10.3% |
| O=C(OCC(=O)c1c[nH]c2ccccc12)c1cc2ccccc2cc1O | 1.38% |
| Cn1c(=O)c2c(SCC(=O)NCc3ccco3)nc(CC(C)(C)C)nc2n(C)c1=O | -57.4% |
| CCN(CC)CCCn1c(=S)[nH]c2ccccc2c1=O | -25.7% |
| CCC(NC(=O)c1ccccc1NC(=O)c1ccco1)C(=O)NC1CCCCC1 (stereo not drawn) | -22.5% |
| CC1CCCC(C)N1C(=O)C1CC(c2ccc(F)cc2)=NO1 (stereo not drawn) | -7.79% |
| CC1CC(C)CN(CCCNC(=O)C2CCN(c3ncnc4c3sc3cccc(F)c34)CC2)C1 (stereo not drawn) | -65.8% |
| CCC(=O)N1CCN(c2ccnc3cc(Cl)ccc23)CC1 | -63.6% |
| CCOC(=O)c1c(C)[nH]c(C)c1S(=O)(=O)NCC1CCN(Cc2cccc(F)c2)CC1 | -1.69% |
| CC(C)(C)CC(=O)NCCc1csc(-c2ccccc2)n1 | -7.63% |
| COc1ccc(CNc2oc(C)nc2C#N)cc1 | -1.09% |
| Cc1ccccc1NC(=O)Cn1c(C)nc2ccc(N)cc2c1=O | 7.11% |
| COC(=O)C1=C(c2ccc(F)cc2OCc2ccccc2)C[C@@H]2CC[C@H]1N2C(=O)NC1CC1 | -10.4% |
